Screening data (PubChem)
VP16 counter: VP16 counterscreen qHTS for inhibitors of ROR gamma transcriptional activity | Drosophila S2 Gal4-VP16 UAS-luciferase, luminescence, 20 h | Potency, µM (top dose mostly 53.6 µM), without a hit: top-dose activity, negative = inhibition, hits mostly inhibitors | 310,000 compounds, 3.5% hits;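 also: Gal4-VP16 expression switched on by copper sulfate through the metallothionein promoter; potency is read from the fitted curve at half-maximal effect; nearly all actives have a fitted effect of over 50% in size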
DT40 TDP1 no CPT: qHTS for Inhibitors of human tyrosyl-DNA phosphodiesterase 1 (TDP1): qHTS in cells in absence of CPT | DT40 Tdp1-/- hTDP1 cells, no CPT, ATP luminescence, 48 h | Potency, µM (doses to about 46.2 µM), for inactives: at the highest dose activity change, negative = growth inhibition, actives largely listed as inhibitors | 420,000 compounds, 15% hits | AID 686978, 2013; also: potency is read from the fitted curve at half-maximal effect; nearly all actives have a fitted effect of over 55% in size
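Compound effects on proliferation are scored in DT40 Tdp1-/-;hTDP1 cells in the absence of CPT. ATP levels (CellTiter-Glo luminescence) are recorded after a ≥48 hr, 37 °C incubation.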
ELG1 DNA repair: qHTS screen for small molecules that inhibit ELG1-dependent DNA repair in human embryonic kidney (HEK293T) cells expressing luciferase-tagged ELG1. HEK293T ELG1-luciferase reporter, luminescence, 16 h; DNA damage induced by 5-fluorouridine. Potency, µM (highest dose often 46.1 µM), inactives show at the highest dose activity change, negative = inhibition, actives largely listed as inhibitors. 330,000 compounds, 2.3% hits; also: potency is read from the fitted curve at half-maximal effect; nearly all actives have a fitted effect of over 55% in size
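Cells (2,000 per well) received 5-fluorouridine plus test compound or DMSO and were incubated 16 hr at 37 °C, 5% CO2. Luciferase activity was read by luminescence 30 min after ONE-Glo addition; signal suppression marked inhibition of damage-induced ELG1 function.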
IL-1B inflam inh: qHTS for Inhibitors of Inflammasome Signaling: IL-1-beta AlphaLISA Primary Screen; THP-1 LPS/ATP IL-1B secretion, AlphaLISA, 16 h; stronger effect = lower value; activity change, % at 57.5 µM; 360,000 compounds, 4.7% hits; in the data active = activity change below about -50%; inconclusive = mostly about -30% to -49%
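THP-1 cells pretreated 1 hr with compounds (up to 57.5 uM final), then stimulated with LPS (250 ng/mL final) plus ATP (1.25 mM final); secreted IL-1B measured by AlphaLISA after 16 hr, decreased signal indicating inhibition.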
RORgamma inh: qHTS for inhibitors of ROR gamma transcriptional activity; Drosophila S2 Gal4-RORgamma UAS-luciferase reporter, 20 h; Potency, µM (highest dose often 53.6 µM), for the others: top-dose activity change, negative = inhibition, actives largely listed as inhibitors; 310,000 compounds, 5.4% hits; AID 2551, 2010; Nuclear receptor ROR-gamma (Mus musculus), P51450; also: potency is read from the fitted curve at half-maximal effect; nearly all actives have a fitted effect of over 60% in size
Target sequence (P51450 whole entry, looked up, the tested form may be a part): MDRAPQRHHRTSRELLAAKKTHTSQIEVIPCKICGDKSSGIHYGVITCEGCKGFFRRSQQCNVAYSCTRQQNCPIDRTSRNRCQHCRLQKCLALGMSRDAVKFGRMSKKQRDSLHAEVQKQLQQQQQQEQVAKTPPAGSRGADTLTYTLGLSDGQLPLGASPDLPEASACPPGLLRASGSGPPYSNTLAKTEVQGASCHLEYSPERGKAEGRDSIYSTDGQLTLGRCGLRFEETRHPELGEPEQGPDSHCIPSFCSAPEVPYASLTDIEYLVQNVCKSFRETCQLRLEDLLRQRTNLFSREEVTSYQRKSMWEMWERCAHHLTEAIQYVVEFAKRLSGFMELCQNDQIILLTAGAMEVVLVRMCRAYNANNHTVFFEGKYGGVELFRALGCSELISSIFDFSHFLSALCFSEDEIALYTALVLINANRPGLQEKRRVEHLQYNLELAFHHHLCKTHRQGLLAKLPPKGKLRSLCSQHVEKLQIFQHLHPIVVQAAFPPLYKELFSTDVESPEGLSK
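Compounds are pin-transferred onto Drosophila Schneider cells expressing a copper-inducible Gal4–ROR gamma transactivation domain fusion. After 1 hr, copper sulfate is added to 700 uM final; luciferase is read 20 hr later.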
DT40 TDP1 CPT: qHTS for Inhibitors of human tyrosyl-DNA phosphodiesterase 1 (TDP1): qHTS in cells in presence of CPT | chicken DT40 Tdp1-/-;hTDP1 cells + 20 nM CPT, ATP luminescence, 48 h | Potency, µM (doses to about 46.2 µM), for the others: top-dose activity change, negative = growth inhibition, actives largely listed as inhibitors | 420,000 compounds, 12% hits | AID 686979, 2013; also: potency is read from the fitted curve at half-maximal effect; nearly all actives have a fitted effect of over 55% in size
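Chicken DT40 Tdp1-/- cells complemented with human TDP1, 400 cells/well, exposed to compounds plus 20 nM camptothecin for at least 48 h at 37 C; viability read as ATP content by CellTiter-Glo luminescence.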
* hit, by the source's call; ? = inconclusive; / = no result given; [ ] = remark or other dose. A selection: hits, their analogues and other compounds. The true share with any hit is near 21%. Unless noted, calls follow the shape of the dose curve; as a rule, active = well fitted curve in the direction sought with a large enough effect; inconclusive = small, poorly fitted or top-dose-only effect, or another doubt; inactive = no such curve, though single readings can be large; an effect the other way counts as inactive or inconclusive. % is scaled to controls: 0 for no effect and ±100 for the full control effect.

SMILES | VP16 counter | DT40 TDP1 no CPT | ELG1 DNA repair | IL-1B inflam inh | RORgamma inh | DT40 TDP1 CPT
c1ccn2cc(-c3ccc4c(c3)OCO4)cc2c1 | -20.0% | ? | ? | 0.0 | -25.3% | 16.4µM*
c1ccc(-c2cnnn2-c2ccccc2)cc1 | 1.7% | -10.4% | 12.5% | 9.7 | 0.0% | -15.4%
COC(=O)CCn1cnc2onc(-c3cc(F)cc(F)c3)c2c1=O | / | -28.0% | / | / | / | 18.8%
CCC(C)NC(=O)c1ccccc1NC(=O)C1COc2ccccc2O1 (stereo not given) | 4.1% | ? | ? | 8.3 | 2.9% | -24.7%
COc1ccccc1C(=O)NNC(=S)NC(=O)c1ccco1 | ? | 7.31µM* | ? | 15.1 | 15.8µM* | 11.6µM*
O=C(C1=C[C@H](c2ccc3c(c2)OCO3)C[C@H](OCc2ccc(CO)cc2)O1)N1CCCCCCC1 | -28.5% | -14.4% | -14.9% | -21.9 | 14.1µM* | ?
C=CCn1c(=O)/c(=C/c2ccc(O)cc2)s/c1=C(/C#N)c1nnc2n1CCCCC2 | 3.6% | 23.1µM* | ? | ? | -0.6% | 18.4µM*
CC(C)N(C)c1ncnc2c1ncn2[C@H]1CN(Cc2ccc(-c3ccccc3)cc2)C[C@@H](CO)O1 | / | 6.51µM* | / | -13.4 | / | 7.31µM*
CC(C)(CS)C(=O)N1CCC[C@H]1C(=O)O | -17.6%[17 µM] | / | / | / | -15.0%[16.9 µM] | /
CCOC(=O)c1c(-c2ccc(OC)cc2)oc2ccc(O)cc12 | -6.3% | ? | 0.2% | 6.5 | -13.6% | -12.3%
Cc1cc(OCCN2CCCCC2)nc2ccccc12 | 15.0% | ? | -10.2% | -9.5 | -24.2% | 25.1%
NC(CSC(c1ccccc1)(c1ccccc1)c1cccc2ccccc12)C(=O)O (stereo not given) | / | ? | / | -50.2* | / | ?
Cc1ncc(CO)c2c1Oc1nc(-c3ccccc3)nc(SCC(=O)N3CCOCC3)c1C2 | -18.6% | 10.3µM* | ? | -11.1 | -8.6% | 18.4µM*
CCOc1cc(Br)c(C(C)NC(=O)c2cccnc2)cc1OCC (stereo not given) | / | 23.1µM* | / | 34.0 | / | 18.4µM*
Cc1cccc(OCCOCCn2c(-c3ccc(Cl)cc3)nc3ccccc3c2=O)c1C | / | ? | / | / | / | -25.7%
O=C(/C=C(\c1ccc(Cl)cc1)n1cncn1)c1ccc(Cl)cc1 | 7.0% | 16.4µM* | -2.0% | -57.3* | -10.6% | ?
CC(C)Sc1ncc(Cl)c(C(=O)Nc2ccc(S(=O)(=O)N3CCCCC3C)cc2)n1 (stereo not given) | / | 18.4µM* | / | / | / | ?
O=c1c2sc(-c3ccccc3)cc2nc2n1CCCCC2 | -15.0% | 11.6µM* | ? | / | -3.1% | -20.9%
CCCCCCCCNc1nc(Cl)nc(NCc2ccco2)n1 | ? | -2.2% | 8.8% | 10.5 | 3.9% | -3.0%
O=C1CCN(Cc2ccccc2)CCN1CCOc1ccccc1 | -3.4% | 16.4µM* | ? | -4.3 | ? | 20.6µM*
COc1cc(OC)c(NC(=O)N2CCCn3nc(C)cc32)cc1Cl | / | -29.2% | / | / | / | 2.0%
CC1CCCC(NC(=O)COC(=O)c2cc(S(=O)(=O)N3CCCCC3)ccc2N2CCOCC2)C1C (stereo not given) | -1.7% | ? | ? | 2.4 | 8.4% | -26.3%
Cc1ccc(C(=O)N2[C@@H]3CN(C)C(=O)[C@@]2(C)[C@H]2C(=O)N(C)C(=O)[C@@H]32)cc1 | / | -19.0% | / | 21.3 | / | 1.0%
O=C(O)c1ccc(N/N=C/c2ccc3nccnc3c2)cc1 | 0.316µM* | 11.6µM* | ? | -9.5 | 0.1µM* | 11.6µM*
Cc1ccc(N2C(=O)CS(=O)C(c3ccccc3)C2=O)cc1C (stereo not given) | 7.2% | 14.6µM* | 13.2% | -9.5 | -2.2% | ?
SMILES | VP16 counter | DT40 TDP1 no CPT | ELG1 DNA repair | IL-1B inflam inh | RORgamma inh | DT40 TDP1 CPT
CCOc1ccccc1N1CCN(C(=O)c2ccc(S(=O)(=O)Nc3ccccc3)cc2)CC1 | / | ? | ? | -7.6 | / | 18.4µM*
O=C(COC(=O)CNC(=O)c1ccccc1)NCc1ccc2c(c1)OCO2 | / | 4.1% | 0.7% | 0.5 | / | 0.6%
C=C(C)[C@@H]1CC=C(CN2CCN(Cc3ccccc3)CC2)CC1 | 2.4% | ? | 11.4% | -29.4 | -0.7% | ?
COc1ccccc1NC(=O)Nc1nnc([C@H]2C[C@H](O)[C@@H](CO)O2)s1 | / | -3.0% | / | 0.0 | / | -25.7%
N#C/C(=C/c1ccc(Br)s1)C(=O)NCCc1c[nH]c2ccccc12 | -3.8% | 20.6µM* | -24.3% | ? | 11.4%[10 µM] | 23.1µM*
C=CC[C@@H](CC(=O)N[C@@H](CO)Cc1ccccc1)C(=O)N[C@@H](COC(=O)[C@@H](CC=C)Cc1ccc(F)cc1)Cc1c[nH]c2ccccc12 | / | 20.6µM* | 0.8% | -50.7* | / | 16.4µM*
O=C([O-])c1cc(-c2ccccc2)cc(-c2ccccc2)[n+]1CCc1ccc(Cl)cc1 | / | 6.51µM* | / | ? | / | 4.61µM*
O=C(c1sccc1Cl)N1CCN(Cc2ccc3c(c2)OCO3)CC1 | 1.9% | ? | 20.6µM* | -80.9* | -0.2% | 3.3%
COc1ccccc1Nc1cc(C)nc2nc(-c3ccccc3)nn12 | / | ? | / | / | / | 16.4µM*
CC(C)N1CCN(Cc2cccn2-c2ccccn2)CC1CCO (stereo not given) | 6.8% | 10.5% | 8.9% | 10.7 | -3.8% | 7.5%
O=C(NCC1CCCO1)c1ccc(Br)s1 (stereo not given) | 21.6% | 4.1% | 16.7% | -0.1 | 21.9% | 7.2%
Cc1cc(N/N=C/c2ccc(O)cc2O)nc(-c2ccccc2O)n1 | -1.9% | ? | 10.3µM* | -77.3* | -1.1%[10 µM] | ?
N#C/C(=C\c1ccc(N2CCOCC2)cc1)c1ccccc1 | -11.2% | 14.6µM* | ? | ? | ? | 20.6µM*
CC(=C/c1ccccc1)/C=N/NC(=O)c1cccs1 | -9.9% | 5.17µM* | ? | / | -16.9% | -13.2%
O=C1NC[C@H](c2ccccc2)N(CCC23CC4CC(CC(C4)C2)C3)C1=O | / | ? | -0.9% | 20.8 | / | ?
